Measurements from PubChem BioAssay (NCI).
Compounds without any hit were thinned out: in the full panel of roughly 83,000, 20% have a hit.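 In brief: 96-well plates, 48 h treatment, single concentration, percent growth endpoint.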 The source made the active and inactive calls. Rule for the calls: active = growth percent below 10; inactive = the rest.

What was measured:
Assay in all cases: NCI-60 one-dose screen, 48 h (100 = growth as untreated, 0 = no growth, -100 = all killed)
HCT-15 colon = settings: 10 µM unless noted
HT29 colon = settings: 10 µM unless noted
SNB-75 CNS = settings: 10 µM unless noted
U251 CNS = settings: 10 µM unless noted
PC-3 prostate = settings: 10 µM unless noted
SK-MEL-5 melanoma = settings: 10 µM unless noted
UACC-62 melanoma = settings: 10 µM unless noted
SK-MEL-28 melanoma = settings: 10 µM unless noted
SNB-19 CNS = settings: 10 µM unless noted
LOX IMVI melanoma = settings: 10 µM

Measured: growth

Cc1ccc(-n2c(-c3cc4ccccc4nc3Cl)noc2=O)cc1
inactive: HCT-15 colon 39.1% | HT29 colon 110% | SNB-75 CNS 40.1% | U251 CNS 83.7% | PC-3 prostate 75.5% | SK-MEL-5 melanoma 66.1% | UACC-62 melanoma 56% | SK-MEL-28 melanoma 97.1%

CN(C)CCOc1ccc(C(=O)C2[C@H](c3ccc(Cl)cc3)[C@@H](c3ccccc3)NC23C(=O)Nc2ccccc23)cc1 (stereo partly drawn)
active: HT29 colon -69.3% | LOX IMVI melanoma -94.3%
inactive: HCT-15 colon 12% | SNB-19 CNS 83.8% | U251 CNS 11.9% | PC-3 prostate 41.9% | SK-MEL-5 melanoma 83.7% | UACC-62 melanoma 78.8% | SK-MEL-28 melanoma 94.6%

COc1c(F)ccc(C(=O)Nc2ccc3nc(NC(=O)C4CCCN(S(=O)(=O)c5cccc(Br)c5)C4)sc3c2)c1F (stereo not drawn)
inactive: HCT-15 colon 80.8% | HT29 colon 85.7% | SNB-19 CNS 82.7% | U251 CNS 75% | PC-3 prostate 57.8% | SK-MEL-5 melanoma 89.4% | UACC-62 melanoma 80.8% | LOX IMVI melanoma 85% | SK-MEL-28 melanoma 97.8%

Cn1cc(NC(=O)c2cc(NC(=O)c3ccc(C#Cc4ccccc4)cc3)cn2C)cc1C(=O)NCCCN1CCOCC1
inactive: SNB-19 CNS 73.3% | PC-3 prostate 29.8%
active: HCT-15 colon -59.4% | HT29 colon -71.2% | U251 CNS -70.1% | SK-MEL-5 melanoma -92% | UACC-62 melanoma -90.9% | LOX IMVI melanoma -100% | SK-MEL-28 melanoma -91.8%

COc1ccc(-c2ccc(SCC(=O)NCCc3ccc(S(N)(=O)=O)cc3)nn2)cc1
inactive: HCT-15 colon 110% | HT29 colon 96.5% | SNB-19 CNS 77.4% | U251 CNS 91.1% | PC-3 prostate 81.8% | SK-MEL-5 melanoma 52.9% | UACC-62 melanoma 75.8% | LOX IMVI melanoma 89.1% | SK-MEL-28 melanoma 89.1%

CC1(C)CC[C@]2(C(=O)Nc3ccc(Br)cc3)CC[C@]3(C)C(=CCC4[C@@]5(C)C[C@@H](O)[C@H](O)[C@@](C)(CO)C5CC[C@]43C)C2C1 (stereo partly drawn)
inactive: SNB-75 CNS 57.8% | SK-MEL-28 melanoma 32.1%
active: HCT-15 colon -13% | HT29 colon -60.9% | U251 CNS -18.9% | PC-3 prostate -13.8% | SK-MEL-5 melanoma -94.4% | UACC-62 melanoma 8.99%

COc1ccc2[nH]c(=O)c(CSc3nccc(-c4ccc(OC)c(OC)c4)n3)cc2c1
active: PC-3 prostate 5.92% | SK-MEL-5 melanoma -1.05%
inactive: HCT-15 colon 16.4% | HT29 colon 16.2% | SNB-19 CNS 21.4% | U251 CNS 26% | UACC-62 melanoma 27.9% | LOX IMVI melanoma 24.5% | SK-MEL-28 melanoma 42.7%

COc1c(F)ccc(C(=O)Nc2ccc3nc(NC(=O)C4CCCN(S(=O)(=O)c5ccc(C#N)cc5)C4)sc3c2)c1F (stereo not drawn)
inactive: HCT-15 colon 90.1% | HT29 colon 85.8% | SNB-19 CNS 100% | U251 CNS 89.3% | PC-3 prostate 81.9% | SK-MEL-5 melanoma 82.5% | UACC-62 melanoma 78.7% | LOX IMVI melanoma 95.4% | SK-MEL-28 melanoma 105%

CCCn1cc(-c2nc(Nc3ccc(C(=O)NCCCCNc4cccc5c4C(=O)N(C4CCC(=O)NC4=O)C5=O)cc3)nc3[nH]ccc23)cn1 (stereo not drawn)
active: PC-3 prostate 3.62%
inactive: HCT-15 colon 40.1% | HT29 colon 28.1% | SNB-19 CNS 23.4% | U251 CNS 54.1% | SK-MEL-5 melanoma 15.8% | UACC-62 melanoma 74.6% | LOX IMVI melanoma 90.5% | SK-MEL-28 melanoma 59.3%

COc1ccc(-c2ccc(SCC(=O)Nc3ccc(S(N)(=O)=O)cc3Br)nn2)cc1
inactive: HCT-15 colon 84.5% | HT29 colon 95.7% | SNB-19 CNS 23.4% | U251 CNS 52.4% | PC-3 prostate 73.5% | SK-MEL-5 melanoma 94.3% | UACC-62 melanoma 83.2% | LOX IMVI melanoma 98.8% | SK-MEL-28 melanoma 99.2%

CC(=O)Nc1ccc(-n2cnc3ccc(-c4ccc(O)cc4)cc32)cc1
inactive: HCT-15 colon 52% | HT29 colon 102% | SNB-75 CNS 56.5% | U251 CNS 37% | PC-3 prostate 47.6% | SK-MEL-5 melanoma 54.6% | UACC-62 melanoma 46.1% | SK-MEL-28 melanoma 44.3%

CCN(CC)CCOc1ccc(Nc2ncc3cc(-c4ccc(O)c(C#N)c4)c(=O)n(C)c3n2)cc1
active: HT29 colon -58.4% | U251 CNS -61.2%
inactive: HCT-15 colon 86.2% | SNB-19 CNS 108% | PC-3 prostate 69.5% | SK-MEL-5 melanoma 43.8% | UACC-62 melanoma 92.1% | LOX IMVI melanoma 47% | SK-MEL-28 melanoma 79.8%

Cn1cc(-c2cc(N)n3nc(-c4cn(C)c5ncccc45)cc3n2)c2cccnc21
inactive: SNB-19 CNS 101% | PC-3 prostate 79.7% | SK-MEL-5 melanoma 68.4% | UACC-62 melanoma 102% | SK-MEL-28 melanoma 106%
active: HCT-15 colon -91.7% | HT29 colon -66.7% | U251 CNS -46.1% | LOX IMVI melanoma -100%

O=c1oc2ccc(Br)cc2cc1C1=CSc2nc3sc4c(c3c(=O)n2N=C1)CCCC4
inactive: HCT-15 colon 95.1% | HT29 colon 108% | SNB-19 CNS 97% | U251 CNS 99.3% | PC-3 prostate 76.7% | SK-MEL-5 melanoma 96.9% | UACC-62 melanoma 71.7% | LOX IMVI melanoma 86.4% | SK-MEL-28 melanoma 105%

N/C(=N\N=C\c1ccc([N+](=O)[O-])cc1)c1c(N)nc(=S)[nH]c1-c1ccc(Cl)cc1Cl
inactive: HCT-15 colon 103% | HT29 colon 116% | SNB-19 CNS 74.9% | U251 CNS 67% | PC-3 prostate 96.8% | SK-MEL-5 melanoma 104% | UACC-62 melanoma 84.7% | LOX IMVI melanoma 96.5% | SK-MEL-28 melanoma 113%

O=C(c1ccc(OCCN2CCOCC2)cc1)C1[C@H](c2ccc(Cl)cc2)[C@@H](c2ccccc2)NC12C(=O)Nc1ccc(Cl)cc12 (stereo partly drawn)
inactive: HCT-15 colon 16.2% | SNB-19 CNS 41% | U251 CNS 25.3% | SK-MEL-5 melanoma 51.6% | UACC-62 melanoma 40.1% | SK-MEL-28 melanoma 51.7%
active: HT29 colon -75.4% | PC-3 prostate 6.16% | LOX IMVI melanoma -45.5%

CC12CC[C@@H]3[C@]4(C)COC(c5c(F)cccc5F)O[C@@H]4CC[C@@]3(C)[C@@H]1CC(C1=CCOC1=O)O2 (stereo partly drawn)
inactive: HCT-15 colon 80.4% | HT29 colon 76.5% | SNB-19 CNS 63.2% | U251 CNS 80% | PC-3 prostate 56.4% | SK-MEL-5 melanoma 47.4% | UACC-62 melanoma 50.4% | LOX IMVI melanoma 73.1% | SK-MEL-28 melanoma 88.8%

COc1ccc(-c2ccnc(SCc3cc4ccccc4[nH]c3=O)n2)cc1OC
active: HT29 colon -80.8% | SNB-19 CNS -7.41% | U251 CNS -13.5% | PC-3 prostate -21.9% | SK-MEL-5 melanoma 1.35% | UACC-62 melanoma 1.83% | SK-MEL-28 melanoma 9.54%
inactive: HCT-15 colon 39.5% | LOX IMVI melanoma 18.8%

COc1ccc(-c2nc3cc(C)ccc3n2CC(=O)N=Nc2c(O)[nH]c3ccc(Br)cc23)cc1
inactive: SNB-19 CNS 29.2% | PC-3 prostate 13.9%
active: HCT-15 colon -66.1% | HT29 colon -67.4% | U251 CNS -63.1% | SK-MEL-5 melanoma -45.6% | UACC-62 melanoma -42.8% | LOX IMVI melanoma -81.9% | SK-MEL-28 melanoma -53.8%
